# Measurements reported in ChEMBL document CHEMBL3988442, “University of Dundee, Small-Polar-MMV Screening Library” (2021).
# For some assays here: Measured potencies and affinities stand elsewhere.
# Columns and labels:
# [1] = target: T1, Methionyl-tRNA synthetase, putative (Leishmania donovani (strain BPK282A1)) (UniProt E9BF75); experiment: Leishmania donovani Methionine tRNA synthetase (LdMetRS):v7. Dose response assay; type: functional; set-up: conc 80 nM, time 150 minutes
# T1 sequence (whole entry): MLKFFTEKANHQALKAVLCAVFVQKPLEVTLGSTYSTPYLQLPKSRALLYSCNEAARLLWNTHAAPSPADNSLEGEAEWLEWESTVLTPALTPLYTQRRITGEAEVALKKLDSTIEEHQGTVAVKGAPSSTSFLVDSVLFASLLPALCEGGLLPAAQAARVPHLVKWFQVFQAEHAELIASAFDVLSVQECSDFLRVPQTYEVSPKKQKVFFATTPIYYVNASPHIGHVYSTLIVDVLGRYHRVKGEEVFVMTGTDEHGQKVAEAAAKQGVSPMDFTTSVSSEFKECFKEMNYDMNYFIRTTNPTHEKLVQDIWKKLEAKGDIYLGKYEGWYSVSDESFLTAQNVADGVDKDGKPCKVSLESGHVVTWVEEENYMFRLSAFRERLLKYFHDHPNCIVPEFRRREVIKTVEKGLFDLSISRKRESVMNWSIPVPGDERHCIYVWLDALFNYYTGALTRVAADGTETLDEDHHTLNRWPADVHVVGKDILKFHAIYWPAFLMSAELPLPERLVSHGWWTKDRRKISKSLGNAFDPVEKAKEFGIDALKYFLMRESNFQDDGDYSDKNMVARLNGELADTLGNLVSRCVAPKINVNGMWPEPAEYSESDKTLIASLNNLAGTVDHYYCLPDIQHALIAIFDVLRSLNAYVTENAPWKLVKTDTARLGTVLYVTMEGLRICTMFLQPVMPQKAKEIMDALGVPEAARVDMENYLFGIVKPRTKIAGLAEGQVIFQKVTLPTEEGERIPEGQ
# [2] = target: Protein translocase subunit SecA (Escherichia coli (strain K12)) (UniProt P10408); experiment: Assay to Identify E. coli SecA ATPase Inhibitors; type: functional; set-up: scale not given: direction of the effect not stated beside the values; conditions: 30 µM
# Protein translocase subunit SecA (Escherichia coli (strain K12)), sequence (P10408 whole entry): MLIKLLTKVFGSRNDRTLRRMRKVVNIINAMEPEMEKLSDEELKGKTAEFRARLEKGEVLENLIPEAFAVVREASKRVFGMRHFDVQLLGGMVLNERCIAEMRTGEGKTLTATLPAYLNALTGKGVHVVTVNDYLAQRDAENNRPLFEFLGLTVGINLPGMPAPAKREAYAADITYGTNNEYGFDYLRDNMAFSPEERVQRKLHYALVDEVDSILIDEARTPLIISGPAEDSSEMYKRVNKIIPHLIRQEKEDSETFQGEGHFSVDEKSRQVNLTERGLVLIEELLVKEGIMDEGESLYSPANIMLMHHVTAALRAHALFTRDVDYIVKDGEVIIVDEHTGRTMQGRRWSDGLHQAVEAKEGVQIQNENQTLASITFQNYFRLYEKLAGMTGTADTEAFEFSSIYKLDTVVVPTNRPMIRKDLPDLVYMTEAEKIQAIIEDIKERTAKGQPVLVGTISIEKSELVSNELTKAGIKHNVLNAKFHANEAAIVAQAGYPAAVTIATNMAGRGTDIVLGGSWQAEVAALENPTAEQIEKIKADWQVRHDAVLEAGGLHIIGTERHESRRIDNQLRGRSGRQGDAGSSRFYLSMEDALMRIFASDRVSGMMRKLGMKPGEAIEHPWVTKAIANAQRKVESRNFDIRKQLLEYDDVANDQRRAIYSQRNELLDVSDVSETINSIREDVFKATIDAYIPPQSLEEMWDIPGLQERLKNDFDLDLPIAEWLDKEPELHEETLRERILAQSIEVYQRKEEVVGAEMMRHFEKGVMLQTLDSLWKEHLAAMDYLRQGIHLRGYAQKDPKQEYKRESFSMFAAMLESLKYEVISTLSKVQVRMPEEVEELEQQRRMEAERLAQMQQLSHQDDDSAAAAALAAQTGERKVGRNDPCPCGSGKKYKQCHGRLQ
# [3] = target: T2, Ubiquitin-activating enzyme e1, putative (Leishmania donovani (strain BPK282A1)) (UniProt E9BSI1); experiment: Leishmania donovani Ubiquitin Activating Enzyme (LdE1); type: functional; set-up: scale not given: direction of the effect not stated beside the values; conditions: 30 µM
# T2 sequence (whole entry): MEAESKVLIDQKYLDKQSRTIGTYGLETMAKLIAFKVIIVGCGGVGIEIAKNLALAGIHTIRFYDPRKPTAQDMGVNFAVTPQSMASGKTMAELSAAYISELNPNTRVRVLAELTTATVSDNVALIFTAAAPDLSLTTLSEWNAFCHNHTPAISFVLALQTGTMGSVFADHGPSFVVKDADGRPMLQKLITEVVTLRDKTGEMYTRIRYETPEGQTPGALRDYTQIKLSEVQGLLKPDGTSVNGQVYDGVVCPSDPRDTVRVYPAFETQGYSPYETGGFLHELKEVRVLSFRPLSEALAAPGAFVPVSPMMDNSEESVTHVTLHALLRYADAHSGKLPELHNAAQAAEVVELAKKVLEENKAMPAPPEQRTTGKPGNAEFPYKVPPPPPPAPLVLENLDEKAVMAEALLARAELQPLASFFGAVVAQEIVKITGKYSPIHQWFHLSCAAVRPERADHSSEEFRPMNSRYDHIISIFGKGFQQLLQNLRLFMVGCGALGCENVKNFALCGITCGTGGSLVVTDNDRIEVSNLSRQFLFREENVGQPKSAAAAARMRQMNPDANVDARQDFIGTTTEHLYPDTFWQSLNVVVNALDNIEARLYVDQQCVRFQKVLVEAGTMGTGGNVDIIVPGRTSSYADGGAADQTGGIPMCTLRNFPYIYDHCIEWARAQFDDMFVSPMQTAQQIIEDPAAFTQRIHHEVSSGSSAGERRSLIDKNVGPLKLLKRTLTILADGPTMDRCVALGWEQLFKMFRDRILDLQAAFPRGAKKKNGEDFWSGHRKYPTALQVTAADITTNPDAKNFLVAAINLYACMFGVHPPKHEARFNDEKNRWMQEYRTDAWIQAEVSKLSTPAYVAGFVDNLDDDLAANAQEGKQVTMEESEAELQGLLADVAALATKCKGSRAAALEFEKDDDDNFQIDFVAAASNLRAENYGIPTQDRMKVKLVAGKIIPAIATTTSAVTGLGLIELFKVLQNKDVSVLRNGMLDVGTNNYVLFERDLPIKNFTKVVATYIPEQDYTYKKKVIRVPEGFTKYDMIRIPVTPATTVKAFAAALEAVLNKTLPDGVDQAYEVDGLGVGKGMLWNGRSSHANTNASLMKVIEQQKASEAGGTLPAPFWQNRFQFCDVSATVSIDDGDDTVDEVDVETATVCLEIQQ
# [4] = target: AMP-activated protein kinase, AMPK (Homo sapiens) (UniProt P54646+O43741+P54619+Q9UGJ0+Q9Y478+Q13131+Q9UGI9); experiment: AMP-dependent Kinase enzyme assay. An in vitro enzyme assay that detects ADP turnover that is directly proportional to AMPK activity. This uses naive AMPK that is activated during the assay with MK-8722; type: functional; set-up: scale not given: direction of the effect not stated beside the values; conditions: 30 µM
# [5] = target: Sialic acid-binding Ig-like lectin 9 (Homo sapiens) (UniProt Q9Y336); experiment: Hs-Siglec9 ALPHAscreen SOP 20170721; set-up: scale not given: direction of the effect not stated beside the values; conditions: 10 µM
# Sialic acid-binding Ig-like lectin 9 (Homo sapiens), sequence (Q9Y336 whole entry): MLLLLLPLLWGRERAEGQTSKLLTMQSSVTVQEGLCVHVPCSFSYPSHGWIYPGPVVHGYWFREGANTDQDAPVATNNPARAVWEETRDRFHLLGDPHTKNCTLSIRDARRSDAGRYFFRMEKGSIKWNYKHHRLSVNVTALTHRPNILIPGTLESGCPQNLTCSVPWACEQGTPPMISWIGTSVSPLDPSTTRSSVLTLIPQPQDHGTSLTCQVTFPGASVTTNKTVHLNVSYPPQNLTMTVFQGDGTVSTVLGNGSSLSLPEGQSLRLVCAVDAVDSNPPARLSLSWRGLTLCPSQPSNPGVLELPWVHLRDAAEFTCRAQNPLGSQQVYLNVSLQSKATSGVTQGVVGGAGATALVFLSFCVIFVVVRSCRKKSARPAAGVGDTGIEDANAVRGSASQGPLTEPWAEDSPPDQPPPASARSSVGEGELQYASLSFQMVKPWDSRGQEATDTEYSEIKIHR
# Trypanosoma cruzi = experiment: Trypanosoma cruzi phosphomannomutase and mannose-1-phosphate guanylyltransferase assay; type: functional; set-up: scale not given: direction of the effect not stated beside the values; conditions: 10 µM
# [6] = target: T3, Arginase-2, mitochondrial (Homo sapiens) (UniProt P78540); experiment: in vitro enzyme assay to detect the production of urea directly proportional to the activity of Arginase II; type: functional; set-up: scale not given: in the data most compounds retested in dose-response had high values; conditions: 33.3 µM
# T3 sequence (whole entry): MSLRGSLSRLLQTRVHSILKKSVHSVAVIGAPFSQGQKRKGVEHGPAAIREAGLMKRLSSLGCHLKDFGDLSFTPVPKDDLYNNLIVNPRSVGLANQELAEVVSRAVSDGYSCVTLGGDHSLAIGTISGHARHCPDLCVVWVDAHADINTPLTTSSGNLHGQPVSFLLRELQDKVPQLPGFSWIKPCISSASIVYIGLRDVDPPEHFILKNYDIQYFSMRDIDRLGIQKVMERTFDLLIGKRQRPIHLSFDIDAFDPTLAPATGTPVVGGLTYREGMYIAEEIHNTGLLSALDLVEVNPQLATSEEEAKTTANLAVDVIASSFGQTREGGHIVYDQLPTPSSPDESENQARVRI
# [7] = target: T4, Proteasome subunit beta (Trypanosoma cruzi) (UniProt O96673); experiment: Trypanosoma cruzi proteasome chymotrypsin-like activity (TcProtChymo) assay.; type: functional; set-up: scale not given: in the data most compounds retested in dose-response had high values; conditions: 9.37 µM
# T4 sequence (whole entry): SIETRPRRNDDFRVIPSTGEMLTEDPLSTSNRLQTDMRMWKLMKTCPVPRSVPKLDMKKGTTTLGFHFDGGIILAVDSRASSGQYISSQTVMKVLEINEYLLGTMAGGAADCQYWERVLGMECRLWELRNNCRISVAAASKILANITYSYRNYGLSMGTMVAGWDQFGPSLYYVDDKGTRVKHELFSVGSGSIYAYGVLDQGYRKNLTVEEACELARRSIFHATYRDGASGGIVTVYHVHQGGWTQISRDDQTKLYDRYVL
# Homo sapiens = organism: Homo sapiens; experiment: To identify inhibition of the IFN signalling (Jak-Stat) pathway via expression of an eGFP reporter gene under the control of an IFN-stimulated response element (ISRE) containing MxA promoter.; type: functional; set-up: scale not given: direction of the effect not stated beside the values; conditions: 30 µM
# [8] = target: T5, Tyrosyl-tRNA synthetase, putative (Trypanosoma cruzi (strain CL Brener)) (UniProt Q4DSP6); experiment: Trypanosoma cruzi tyrosyl tRNA synthetase (TcYRS) _High Tyrosine SOP; type: functional; set-up: scale not given: in the data most compounds retested in dose-response had high values; conditions: 30 µM
# T5 sequence (whole entry): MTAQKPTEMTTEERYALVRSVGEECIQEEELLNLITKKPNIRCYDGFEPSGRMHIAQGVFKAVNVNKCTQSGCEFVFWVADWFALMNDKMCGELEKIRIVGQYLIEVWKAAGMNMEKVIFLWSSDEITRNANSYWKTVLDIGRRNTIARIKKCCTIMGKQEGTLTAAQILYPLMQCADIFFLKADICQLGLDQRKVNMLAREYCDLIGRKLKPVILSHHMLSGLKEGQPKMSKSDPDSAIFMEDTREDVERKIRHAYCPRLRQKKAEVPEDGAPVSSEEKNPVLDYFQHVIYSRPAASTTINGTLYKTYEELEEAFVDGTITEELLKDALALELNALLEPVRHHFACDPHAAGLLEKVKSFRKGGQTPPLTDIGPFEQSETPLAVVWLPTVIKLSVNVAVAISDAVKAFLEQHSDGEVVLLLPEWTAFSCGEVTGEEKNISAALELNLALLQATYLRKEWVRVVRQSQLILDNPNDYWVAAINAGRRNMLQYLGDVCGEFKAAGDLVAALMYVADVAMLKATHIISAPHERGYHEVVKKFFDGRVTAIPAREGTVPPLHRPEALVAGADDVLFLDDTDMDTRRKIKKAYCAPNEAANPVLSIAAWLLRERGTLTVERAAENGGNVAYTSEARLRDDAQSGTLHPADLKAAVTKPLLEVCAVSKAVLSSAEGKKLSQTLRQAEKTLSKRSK
# [9] = target: T5, Tyrosyl-tRNA synthetase, putative (Trypanosoma cruzi (strain CL Brener)); experiment: Trypanosoma cruzi tyrosyl tRNA synthetase (TcYRS) SOP; type: functional; set-up: scale not given: direction of the effect not stated beside the values; conditions: 30 µM
# [10] = target: Chromo domain-containing protein 1 (Saccharomyces cerevisiae (strain ATCC 204508 / S288c) (Baker's yeast)) (UniProt P32657); experiment: ScCHD-1 Enzyme Inhibition Assay; type: functional; set-up: scale not given: in the data most compounds retested in dose-response had high values; conditions: 30 µM
# Chromo domain-containing protein 1 (Saccharomyces cerevisiae (strain ATCC 204508 / S288c) (Baker's yeast)), sequence (P32657 whole entry, the tested form may be a part): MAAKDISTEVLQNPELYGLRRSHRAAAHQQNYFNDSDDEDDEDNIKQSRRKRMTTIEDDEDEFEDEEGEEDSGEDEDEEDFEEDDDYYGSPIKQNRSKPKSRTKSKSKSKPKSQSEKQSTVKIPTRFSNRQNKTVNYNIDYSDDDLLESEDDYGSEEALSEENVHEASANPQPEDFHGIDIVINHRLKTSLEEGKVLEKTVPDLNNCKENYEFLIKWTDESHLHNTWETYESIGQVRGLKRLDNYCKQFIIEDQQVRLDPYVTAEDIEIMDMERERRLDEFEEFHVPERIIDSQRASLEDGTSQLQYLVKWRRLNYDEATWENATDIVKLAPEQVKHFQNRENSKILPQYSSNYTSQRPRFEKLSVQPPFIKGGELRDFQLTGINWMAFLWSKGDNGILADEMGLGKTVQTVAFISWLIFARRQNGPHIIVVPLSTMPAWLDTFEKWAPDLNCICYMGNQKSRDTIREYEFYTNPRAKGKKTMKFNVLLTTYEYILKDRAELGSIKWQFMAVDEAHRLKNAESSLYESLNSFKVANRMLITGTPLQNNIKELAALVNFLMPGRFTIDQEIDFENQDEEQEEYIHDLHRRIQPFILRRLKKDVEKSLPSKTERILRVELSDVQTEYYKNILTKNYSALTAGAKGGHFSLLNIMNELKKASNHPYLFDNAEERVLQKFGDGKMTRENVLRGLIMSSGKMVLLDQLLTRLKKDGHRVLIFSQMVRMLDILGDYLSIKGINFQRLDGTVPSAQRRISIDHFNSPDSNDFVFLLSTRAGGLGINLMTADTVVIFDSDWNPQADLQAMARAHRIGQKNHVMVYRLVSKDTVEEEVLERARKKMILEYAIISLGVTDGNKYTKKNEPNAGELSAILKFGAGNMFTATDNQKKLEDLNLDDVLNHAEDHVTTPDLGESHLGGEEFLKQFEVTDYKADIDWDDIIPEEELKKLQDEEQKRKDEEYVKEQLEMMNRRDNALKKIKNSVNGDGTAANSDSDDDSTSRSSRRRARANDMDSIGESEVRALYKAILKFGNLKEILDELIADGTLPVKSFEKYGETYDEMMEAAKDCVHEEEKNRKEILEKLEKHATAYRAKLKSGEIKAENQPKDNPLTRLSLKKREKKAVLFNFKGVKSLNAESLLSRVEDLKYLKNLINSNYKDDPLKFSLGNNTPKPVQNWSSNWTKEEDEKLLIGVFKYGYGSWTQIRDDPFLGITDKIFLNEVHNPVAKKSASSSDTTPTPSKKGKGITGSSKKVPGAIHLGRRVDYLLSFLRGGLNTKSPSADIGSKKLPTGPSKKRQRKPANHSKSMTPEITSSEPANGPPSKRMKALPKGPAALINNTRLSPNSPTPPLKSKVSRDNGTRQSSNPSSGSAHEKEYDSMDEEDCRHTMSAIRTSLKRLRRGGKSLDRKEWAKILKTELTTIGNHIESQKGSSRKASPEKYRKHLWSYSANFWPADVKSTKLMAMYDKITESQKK
smiles,measurement,setting,value
COc1ccccc1C1(CNc2nnc(C)c(C)c2C#N)CCCC1,PXC50,"[1]; BOTTOM 3.334115973, HILLSLOPE 1.087838863, MAX_EFFECT 53.16698656, TOP 83.15988554",4.21
same,PXC50,[1]; MAX_EFFECT 37.68115942,< 4
same,PXC50,[1]; MAX_EFFECT 40.13605442,< 4
same,PXC50,[1]; MAX_EFFECT 44.81658692,< 4
same,PXC50,[1]; MAX_EFFECT 49.91243433,< 4
O=C(c1ccc(F)c(Cl)c1)N1C[C@@H]2CC[C@H](C1)N(Cc1ccccc1)C2,PXC50,[1]; MAX_EFFECT 29.03225806,< 4
same,PXC50,[1]; MAX_EFFECT 41.91419142,< 4
same,PXC50,[1]; MAX_EFFECT 44.92753623,< 4
same,Percent Effect,[2],-1.36%
same,Percent Effect,[3],-13.7%
same,Percent Effect,[4],5.89%
same,Percent Effect,[5],19.2%
same,Percent Effect,Trypanosoma cruzi,-6.15%
same,Percent Effect,[6],1.6%
same,Percent Effect,[7],11.2%
same,Percent Effect,Homo sapiens,-10.1%
same,Percent Effect,[8],11.5%
same,Percent Effect,[9],25.9%
same,Percent Effect,[10],0.975%
CC(C)Cc1ncc(CNc2cnccc2CO)s1,PXC50,[1]; MAX_EFFECT 2.711323764,< 4
same,PXC50,[1]; MAX_EFFECT 4.081632653,< 4
same,PXC50,[1]; MAX_EFFECT 4.798464491,< 4
same,PXC50,[1]; MAX_EFFECT 7.246376812,< 4
same,PXC50,[1]; MAX_EFFECT 9.632224168,< 4
CC(C)C[C@H](N)COc1cccc(F)c1Oc1cccc(Cl)c1,PXC50,"[1]; BOTTOM 6.91310013, HILLSLOPE 1.495350679, MAX_EFFECT 83.36221837, TOP 100.0",4.36
same,PXC50,"[1]; BOTTOM 8.664927698, HILLSLOPE 1.748800753, MAX_EFFECT 77.85234899, TOP 95.40759793",4.33
same,PXC50,"[1]; BOTTOM 9.147353303, HILLSLOPE 1.551603339, MAX_EFFECT 81.25, TOP 100.0",4.34
same,PXC50,"[1]; BOTTOM -0.863158235, HILLSLOPE 2.70922767, MAX_EFFECT 71.29186603, TOP 83.59060963",4.29
same,PXC50,"[1]; BOTTOM -4.44021311, HILLSLOPE 1.559741226, MAX_EFFECT 77.3512476, TOP 100.0",4.35
